Experimental data as given in PubChem BioAssay AID2066 (NMMLSC, 2009).
The campaign covered roughly 320,000 compounds. About 50 (0.02%) were called active.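 The calls were made as follows: active = GFP response relative to DMSO above a set limit, near screen average plus 3 SD (cut at about 150% in these data); inconclusive = fewer than 70 cells counted for the yeast strain; inactive = the rest.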 Shown is part of a subset that was picked to be rich in actives.

experiment: yeast AGP1-GFP level changes, GLN3 branch – cell-based, multiplex flow cytometry, S. cerevisiae, MLPCN library, primary screen (AID 2066); settings: 3 h, at 10 µM, hits give high values, GFP as percent of DMSO wells;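 also: median GFP channel fluorescence of the gated AGP1 strain per well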

Structure (SMILES)	GFP response vs DMSO
O=C1[C@@H]2C(c3cccnc3)=NO[C@@H]2C(=O)N1c1ccc(Cl)cc1Cl	112% (inactive)
CN(C)C(CNC(=O)c1ccc(OCc2cn3ccccc3n2)cc1)c1ccco1 (stereo unspecified)	97.7% (inactive)
COc1ccccc1OCc1ccc(C(=O)NC(C)c2ccccc2)o1 (stereo unspecified)	95.8% (inactive)
COc1ccc(C2=NN(C(=O)CSc3nc(=O)n4ccc(C)cc4n3)C(c3ccc(C)cc3)C2)cc1 (stereo unspecified)	107% (inactive)
O=C(CCCOc1ccccc1)NNC(=O)c1ccc(Cl)cc1	109% (inactive)
O=C(Nc1ccc(S(=O)(=O)N2CCCCCC2)cc1)c1c(F)cccc1F	93.4% (inactive)
O=C(CN1CCN(S(=O)(=O)c2cc(Cl)ccc2Cl)CC1)c1ccc(O)c(O)c1	94.9% (inactive)
Cc1ccccc1NC(=O)C(C)c1ccc(-c2ccccc2)c(F)c1 (stereo unspecified)	97.8% (inactive)
CCc1ccc(-c2cc3c(=O)n(CC(=O)NCCCN4CCN(Cc5ccccc5)CC4)nc(C)n3n2)cc1	102% (inactive)
Cc1ccc2c(c1)NC(=O)[C@@]1(C)[C@@H](c3ccccc3)[C@H]3COc4ccc(Cl)cc4[C@@H]3N1C2=O	98.7% (inactive)
CC1=CC(C)(C)NC(=S)N1NC(=O)c1ccccc1Cl	109% (inactive)
Cc1cc(C)c(NC(=S)N2CCCC2C(=O)O)c(C)c1 (stereo unspecified)	102% (inactive)
O=C1CCC/C=C/C[C@@H](CC(=O)N(CCO)Cc2ccccc2)C(=O)NC[C@H](c2ccccc2)O1	96.8% (inactive)
COc1ccc(-c2cc(C(F)(F)F)nc(S(C)(=O)=O)n2)cc1OC	106% (inactive)
CSc1ccc(S(=O)(=O)NCC(=O)OCC(=O)NC2(C#N)CCCCC2)cc1[N+](=O)[O-]	108% (inactive)
Cc1oc(C(N)=O)cc1COc1ccc(C(N)=O)cc1	101% (inactive)
COCCn1c(SCC(=O)Nc2ccccc2F)nc2c(c1=O)SCC2	96.5% (inactive)
O=C(Nc1nccs1)c1cc(S(=O)(=O)N2CCOCC2)c(Cl)cc1Cl	100% (inactive)
Cc1ccc(C)c(C(=O)COC(=O)Cn2[nH]c(=O)c3ccccc3c2=O)c1	101% (inactive)
COc1ccc(/C(C)=N/N2CCOCC2)c(O)c1	104% (inactive)
O=C(CCc1[nH]c2ccccc2c1Sc1ccccc1)N(CCO)CCO	99.2% (inactive)
CCOc1ccc2oc(C(=O)N(CC)CC(=O)Nc3ccc(NC(C)=O)cc3)c(C)c2c1	103% (inactive)
NC(=O)C1CC=CCC1C(=O)OCC(Cl)=C(Cl)Cl (stereo unspecified)	105% (inactive)

Structure (SMILES)	GFP response vs DMSO
CN=C(Nc1cccc(S(=O)(=O)N2CCOCC2)c1)c1ccccc1	111% (inactive)
O=C(OCC(=O)N1CCCCCC1)c1cnc(Cl)c(Cl)c1	97.1% (inactive)
CC1CN(C(=O)c2ccc([N+](=O)[O-])s2)CC(C)O1 (stereo unspecified)	94.7% (inactive)
Cc1ccc(NC(=O)CSc2nn3c(=O)c(C)nnc3s2)cc1Cl	93.9% (inactive)
CC1(C)C(=O)C2(CCCCC2)C(=O)OC1c1cccs1 (stereo unspecified)	103% (inactive)
Cc1ccc(S(=O)(=O)c2nnn3c2nc(N2CCN(c4ccccn4)CC2)c2ccccc23)cc1	97.1% (inactive)
CC(C)N1C(=O)N(c2ccccc2)C(C)(O)CC1(C)C (stereo unspecified)	99.2% (inactive)
CCCN(CC1CC1)C(=O)COC(=O)c1ccc(C)cc1O	99.2% (inactive)
Cc1ccc(C(c2nnnn2CS(=O)(=O)c2ccc(C)cc2)N2CCC(C)CC2)cc1 (stereo unspecified)	91.3% (inactive)
CC(C)C[C@H](NC(=O)NCCc1ccc(Cl)cc1)C(=O)O	99.6% (inactive)
CCN1C(=O)N[C@@H](c2ccccc2)[C@H](C(C)=O)[C@H]1C	81.1% (inactive)
Cc1ccc(Oc2cc(NC(=O)CCCn3nc(C)c([N+](=O)[O-])c3C)cc([N+](=O)[O-])c2)cc1	95.5% (inactive)
Cc1ccc(C(=O)Nc2ccn(C)n2)cc1	102% (inactive)
CCOC(=O)N1CCC(NC(=O)CN2C(=O)COc3ccc(C(C)(C)C)cc32)CC1	88.7% (inactive)
O=C(OCC(=O)N1CCN(C(=O)c2ccco2)CC1)c1ccc(Cl)c(Cl)c1	103% (inactive)
CC(=O)Nc1ccc(Nc2nc3c(S(=O)(=O)c4ccc(C)c(C)c4)nnn3c3ccccc23)cc1	100% (inactive)
C/C=C/c1ccc(OCC(=O)NNC(=O)CN(C)S(=O)(=O)c2ccc(C)cc2)c(OC)c1	91.6% (inactive)
CCn1cc(C(=O)Nc2cc(C)ccc2C)c(=O)c2ccc(C)nc21	108% (inactive)
CC(Sc1nnc(Cc2ccc([N+](=O)[O-])cc2)o1)C(N)=O (stereo unspecified)	97.7% (inactive)
CN(C)N(C)C(=O)C(O)(c1ccccc1)c1ccccc1	109% (inactive)
Cc1nnc(CN(C)Cc2cn[nH]c2-c2ccc(-c3ccccc3)cc2)o1	108% (inactive)
Nc1nc(NCc2ccccc2)n(-c2ccccc2)n1	99.9% (inactive)
Cc1cccc(C)c1NC(=O)C1(N(C(=O)c2ccccn2)c2ccc(O)cc2)CCCCC1	97.2% (inactive)

Structure (SMILES)	GFP response vs DMSO
N#Cc1ccccc1NC(=O)COc1c(Br)cc(Br)c2cccnc12	96.8% (inactive)
CC(C)Cc1nn2c(=O)cc(O)nc2s1	106% (inactive)
COc1ccc(CCNC2=CC(=O)CC(C)(C)C2)cc1	111% (inactive)
Cc1ccc(NC(=O)Cn2cccc2C2=NC(c3ccccc3)CO2)c(C)c1 (stereo unspecified)	103% (inactive)
CCOc1ccc(N2C(=O)CSC2=NC#N)cc1	88.3% (inactive)
CCN(CC)CCCNC(=O)c1c(O)c2cc(F)cc3c2n(c1=O)C(C)CC3 (stereo unspecified)	88.3% (inactive)
CCC1(C)Cc2c(sc3nnn(CC(=O)Nc4ccc(Cl)cc4)c(=O)c23)CO1 (stereo unspecified)	98% (inactive)
Cc1cc(C)cc(OCC(=O)OCC(=O)NC2CCCC2)c1	87.5% (inactive)
O=C(O)CCCCOn1ccnc1	91.2% (inactive)
C/C(CC(=O)NCc1ccc(Cl)cc1)=N\NC(=O)COc1ccc(C)cc1Br	105% (inactive)
CCC(C)(C)NC(=O)C(c1ccc(O)cc1)N(Cc1ccco1)C(=O)CCC(=O)Nc1ccccn1 (stereo unspecified)	100% (inactive)
COc1ccc(NC2=CC(=S)NC(C)(C)C2)cc1	99.9% (inactive)
CCc1ccc(NC(=O)C(=O)NNC(=O)c2cccs2)cc1	107% (inactive)
Cc1nn(Cc2ccccc2)c(C)c1C(=O)N1CCN(CC(=O)Nc2ccccc2Cl)CC1	99.8% (inactive)
Cc1c(Cl)c([N+](=O)[O-])nn1Cc1ccc(C(=O)N/N=C\c2cc(Cl)ccc2O)o1	99.4% (inactive)
Cc1ccc(C(=O)CN2C(=O)NC3(CCOc4ccccc43)C2=O)s1 (stereo unspecified)	102% (inactive)
O=C(Nc1ccc(F)cc1)C1CCCN(S(=O)(=O)c2ccc(-n3cnnn3)cc2)C1 (stereo unspecified)	102% (inactive)
C=CCNC(=S)/N=c1/ccccn1Cc1ccccc1	108% (inactive)
CCC(C)n1c(-c2cc(OC)c(OC)c(OC)c2)nc2nc3ccccc3nc21 (stereo unspecified)	101% (inactive)
COC(=O)c1cc(NC(=O)c2cc(C(C)(C)C)nn2Cc2cccc(C)c2)ccc1N1CCOCC1	97% (inactive)
Cc1ccc(S(=O)(=O)NCC(=O)N(CC(=O)NCC2CCCO2)c2cccc(F)c2)cc1 (stereo unspecified)	114% (inactive)
COc1ccc(OC)c(S(=O)(=O)Nc2c(C)nn(C)c2C)c1	99.1% (inactive)
C#CCO[C@@H]1C[C@H](n2cnc3c(=O)[nH]c(NC(=O)C(C)C)nc32)O[C@@H]1CO	87.2% (inactive)

Structure (SMILES)	GFP response vs DMSO
O=C(NCc1ccc(F)cc1)C1CCN(C(=O)Nc2ccc(F)cc2)CC1	96.4% (inactive)
CCOC(=O)C1CCCN(S(=O)(=O)c2ccc(-n3cnnn3)c(C)c2)C1 (stereo unspecified)	107% (inactive)
O=C(Nc1cc(S(=O)(=O)N2CCOCC2)ccc1N1CCOCC1)c1c(F)cccc1Cl	103% (inactive)
S=c1nc2ccccc2c2nc(-c3cccnc3)[nH]n12	102% (inactive)
O=C1c2ccncc2C(=O)N1C1CCCCC1	111% (inactive)
COC(=O)c1sccc1-n1cccc1C(=O)C(=O)N1CCCCC1	92.6% (inactive)
Cn1cccc1C(=O)OCC(=O)c1ccc(Br)s1	100% (inactive)
C=CCC(C(=O)c1ccccc1)[N+](C)(C)CC=C (stereo unspecified)	96.9% (inactive)
N/C(=N\OC(=O)CC1CCCCC1)c1ccccc1	93.2% (inactive)
CC1=CC=CN2C1=NC(=O)CC2(C)C(=O)N(CC(=O)NC1CCCC1)c1ccccc1C (stereo unspecified)	99.9% (inactive)
CCOC(=O)c1ccccc1NC(=O)c1c(N)n(C)c(=O)[nH]c1=O	87.3% (inactive)
CCCCn1nc(C(=O)N2CCc3ccccc32)c2ccccc2c1=O	98.5% (inactive)
CCCCCCCCCCCCC(NC(C)=O)(C(=O)OCC)C(=O)OCC	94.5% (inactive)
CN(C)S(=O)(=O)c1cc(C(=O)Nc2ccn(C)n2)c(Cl)cc1Cl	1300% [may fluoresce green] (active)
Cc1noc(C)c1CSCC(=O)N(CCC(C)C)c1c(N)n(Cc2ccccc2)c(=O)[nH]c1=O	102% (inactive)
O=[N+]([O-])c1cc(S(=O)(=O)N2CCCC2)ccc1NN=C1CCCC1	102% (inactive)
COc1ccccc1N(CC(=O)Nc1ccc(C(F)(F)F)cc1)S(C)(=O)=O	109% (inactive)
COc1ccc(C(C)(C)C)cc1NC(=O)CCN1C(=O)C2CCCCC2C1=O (stereo unspecified)	112% (inactive)
CCOC(=O)C(C)n1cnc2scc(-c3ccc(C)c(C)c3)c2c1=O (stereo unspecified)	93.8% (inactive)
Cc1ccccc1OCC(=O)NNC(=O)c1ccc(-n2cncn2)c([N+](=O)[O-])c1	106% (inactive)
Cn1nnnc1SCC(=O)Nc1ccccc1C(=O)NC1CC1	102% (inactive)
CC(=O)C[C@H](O)CC(=O)[C@@H]1OC(=O)[C@@H](C)C/C=C\Cc2ccccc21	98.2% (inactive)
